Results reported in PubChem BioAssay AID456 (Sanford-Burnham Center for Chemical Genomics, 2006).
The whole screen tested about 10,000 compounds, of which about 25 (0.2%) were called active. The sample holds actives, similar compounds and a random draw of the others, so the mix is not that of the screen.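 Rule for the calls: active = top tenth filtered wells with inhibition above zero that passed visual or statistical confirmation; inactive = the rest, including hits rejected on review.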 Potency and affinity values are given separately.

Test: inhibitors of TNFa-induced VCAM-1 surface display, imaging, high-content imaging, pooled HUVEC, TNFa stimulus (AID 456);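 for inhibition: VCAM-1 immunofluorescence minus red nonspecific channel after plate median normalization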
Details: HUVEC TNFa-induced VCAM-1 surface expression, immunofluorescence imaging;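 compounds screened at 5 µM final in the well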

inhibition, active:
CCOC(=O)N1CCC(N2C(=O)c3ccccc3C2Nc2cc(Cl)c(OC)cc2OC)CC1 (centres undefined) 72.7%
CS(=O)(=O)N1CCN(c2ccccc2NC(=O)c2ccc(-c3ccc(Cl)cc3Cl)o2)CC1 70.7%
Cn1c(=O)c2c(nc(SCCCC#N)n2Cc2c(F)cccc2Cl)n(C)c1=O 72.9%
Cc1ccc(-c2cc(C(F)F)n3ncc(C(=O)N4CCN(c5ccccn5)CC4)c3n2)cc1 80.5%
Cc1ccc2nc(C(F)(F)F)c(C#N)c(N)c2c1 74.6%

inhibition, inactive:
COc1ccc(Cn2c(N)c(C#N)c3nc4ccccc4nc32)cc1OC
Cc1nc2ccccn2c(=O)c1CCN1CCC(C(=O)c2ccc(F)cc2)CC1
CCOC(=O)Nc1cc(OCC)c(NC(=O)C2CC2)cc1OCC
CCOC(=O)CNC(=O)c1c(C)nn(-c2ccccc2)c1Cl
COc1cc(NS(=O)(=O)N2CCCC2)cc(OC)c1OC
Cc1ccc(Nc2nc(N)nc(CN3CCN(Cc4ccc5c(c4)OCO5)CC3)n2)cc1
O=C(CN(c1ccccc1)S(=O)(=O)c1ccccc1)N1CCN(Cc2ccc3c(c2)OCO3)CC1
COc1ccccc1-c1noc(-c2ccco2)n1
C#CCN1C(=O)C(O)(CC(=O)c2cccc(OC)c2)c2ccccc21 (centres undefined)
CCOc1ccc(C(c2nnnn2Cc2ccccc2)N2CCN(C(=O)c3ccco3)CC2)cc1 (centres undefined)
O=C(NCC1CCCO1)c1ccc(C(=O)NCC2CCCO2)cc1 (centres undefined)
O=S(=O)(Nc1ccccn1)c1ccc(Oc2ccccc2)cc1
CCOc1ccc2cc(C#N)c(SCC(=O)N3CCOCC3)nc2c1
C=CCSC1=C(C#N)C(c2ccccc2OCC)CC(=O)N1 (centres undefined)
Cc1cc2cc(CN(CC3CCCO3)C(=O)c3cnccn3)c(=O)[nH]c2cc1C (centres undefined)
O=C(CCn1c(=O)oc2ccccc21)NCCN1CCOCC1
Cc1cc(C)nc(SC2=CS(=O)(=O)c3ccccc32)n1 99.6%
CCCC(=O)O[C@]1(C(=O)CCl)[C@@H](C)C[C@H]2[C@@H]3CCC4=CC(=O)C=C[C@]4(C)[C@@]3(F)C(=O)C[C@@]21C
CCOCCCNC(=O)C1CCCN(S(=O)(=O)CC)C1 (centres undefined)
COCc1nnc(NC(=O)CCCOc2ccccc2)s1
Cn1ccnc1SCC(=O)Nc1ccc2ccccc2c1
CCn1nnc(NC(=O)c2cc3ccccc3o2)n1
O=C(CN(Cc1ccc(F)cc1)C(=O)Cn1nnc2ccccc21)NCC1CCCO1 (centres undefined)
CC(=O)Nc1nc(C)c(-c2csc(Nc3ccc(O)cc3)n2)s1
CCOc1ccc(N(CC(=O)NC2CCCC2)S(=O)(=O)c2c(C)[nH]c(=O)[nH]c2=O)cc1
CC1(C(=O)NC2CCCCC2)CCC(=O)N1Cc1cccs1 (centres undefined)
Cc1cc(C)n(C(=O)C23CC4CC(CC(C4)C2)C3)n1
CCN(CC(=O)Nc1ccc(S(N)(=O)=O)cc1)S(=O)(=O)c1cc(C)ccc1OC
N#Cc1c2n(c(=O)[nH]c1=O)CCCCC2
CC(C(=O)N1c2ccc(F)cc2CCC1C)N1C(=O)c2ccccc2C1=O (centres undefined)
CCOC(=O)c1ccc(NC(=O)CSCc2ccco2)cc1
CCN1C(=O)c2cccc3c(NC(=O)c4ccc5c(c4)OCCO5)ccc1c23
C=CCn1c(SCC(=O)NCC2CCCO2)nnc1C1CCCCC1 (centres undefined)
Cc1occc1C(=O)N1CCN(Cc2ccccc2)CC1
CC1(C)CC(CCNC(=O)c2ccco2)CC(C)(C)N1
O=C(CC1Oc2ccccc2NC1=O)NCCCN1CCOCC1 (centres undefined)
Cc1ccc2c(c1)NC(=O)C(CC(=O)NC1CCCCC1C)O2 (centres undefined)
CCC1CCCCN1CCCNC(=O)CC1Oc2ccc(C)cc2NC1=O (centres undefined)
Cc1cnc(C(=O)Nc2ccc(N3CCOCC3)cc2)cn1
CN(C)c1ccc(C(=O)OCC(=O)NC2CCCCC2)cc1
CCCN1C=CC(=C2C(=O)c3ccccc3C2=O)C=C1
Cc1ccc(N2CCN(C(=S)c3ccc(N(C)C)cc3)CC2)cc1
COc1ccc2oc(C)c(C(=O)Cn3ccnc3)c2c1
COc1ccc(-c2nn3c(-c4ccncc4)nnc3s2)cc1OC
CCC(c1c(C)n(C)n(-c2ccccc2)c1=O)c1c(C)n(C)n(-c2ccccc2)c1=O
COc1ccc(Br)cc1S(=O)(=O)N1CCOCC1
CN(C)CCCN1c2ccccc2CCc2ccccc21
Cc1c(NC(=O)Cn2nc(C(=O)O)c3ccccc3c2=O)c(=O)n(-c2ccccc2)n1C
COc1ccc2cc(CN(CCO)C(=O)c3ccccc3F)c(=O)[nH]c2c1
CCn1c(-c2cc(Br)ccc2O)n[nH]c1=S
CCN(CC)C(=O)CSc1nnc([C@@H](N)Cc2ccccc2)o1
CCOC(=O)c1sc(NS(=O)(=O)c2ccc(NC(C)=O)cc2)nc1C
COc1cc(CNc2ccc(N3CCOCC3)c(C(=O)O)c2)ccc1OCC(N)=O
CCOc1ccc2ccccc2c1C(=O)N1CCN(c2ccccc2)CC1
COc1ccc(Cl)c(NC(=O)NCCN2CCN(c3ccccc3)CC2)c1
Cc1ccnc2c(N3C(=O)C4C5C=CC(C5)C4(C)C3=O)cccc12 (centres undefined)
Cc1ccc(CCSCC(=O)O)cn1
CCOC(=O)C1CCCN(C(=O)CNS(=O)(=O)c2ccc(Br)s2)C1 (centres undefined)
CC1CCc2nn(CC(=O)NCc3ccc4c(c3)OCO4)cc2C1 (centres undefined)
CN(C)CCCN1c2ccccc2Sc2ccc(C(F)(F)F)cc21
CCCC1(C(=O)OCC)NC(c2ccc(N(C)C)cc2)C2C(=O)N(c3ccccc3)C(=O)C21 (centres undefined)
COc1cccc(NC(=O)CN2CCN(c3ccccc3F)CC2)c1
CCSc1oc(-c2cccs2)nc1S(=O)(=O)c1ccccc1
CCOC(=O)CN1CC23C=CC(O2)C(C(=O)Nc2ccc(OCC)cc2)C3C1=O (centres undefined)
CC1(C)C(c2ccccc2)=NC(c2ccccc2)N1O (centres undefined)
CCOC(=O)c1c(C)oc2ccc(O)c(CN(C)C)c12
CC(C)(C)OC(=O)N1CCC(C(=O)N2CCCCCC2)CC1
COc1ccc(CCNC(=O)C2CCN(Cc3nc(-c4cccc(Cl)c4)oc3C)CC2)cc1OC 76.3%
O=C(NCc1ccccc1)C1CCCN1S(=O)(=O)c1cccc2cccnc12 (centres undefined)
COc1ccc(NC(=O)c2cc(C(C)C)on2)c(OC)c1
COc1ccc(Br)cc1C1N2CC3(C)CN1CC(C)(C2)C3=O (centres undefined)
CC1Cc2ccccc2N1C(=O)CSc1nnc2n1C(C)(C)Cc1ccccc1-2 (centres undefined)
COc1ccc(C(N)=O)cc1N
COc1ccccc1N1CC(C(=O)Nc2cccc(C(=O)O)c2)CC1=O (centres undefined)
CCC(C)(C)n1nnnc1C(c1ccc(OC)c(OC)c1)N1CCN(c2ccccc2)CC1 (centres undefined)
Cc1cc(Cl)ccc1NC(=O)CSc1nnc(Cc2cccs2)n1Cc1ccco1
CCN(CC)CCn1c(=N)n(CCO)c2ccccc21
Cc1ccc2cc(C(c3nnnn3C3CCCC3)N3CCN(c4ccc(F)cc4)CC3)c(=O)[nH]c2c1 (centres undefined)
Cc1cc(NCCN2CCOCC2)n2nc(C)c(-c3ccccc3)c2n1
Cc1cccc(N2CCN(C(=O)CCn3c(=S)[nH]c4cc5c(cc4c3=O)OCO5)CC2C)c1 (centres undefined)
CCOC(=O)N1CCN(CC(O)COc2ccccc2C(C)CC)CC1 (centres undefined)
CN(C)CCCN1c2ccccc2Sc2ccccc21
O=S(=O)(c1ccc2ccccc2c1)N1CCCCC1
CN(C)S(=O)(=O)c1ccc(Oc2ccc(S(=O)(=O)N(C)C)cc2)cc1
O=C(NCCC1=CCCCC1)C1CC(=O)N(C2CCCCCC2)C1 (centres undefined)
CC(=O)OCC(=O)[C@@]1(O)[C@H](C)C[C@H]2[C@@H]3CCC4=CC(=O)C=C[C@]4(C)[C@@]3(F)[C@@H](O)C[C@@]21C
CC1Oc2ccccc2N(CC(=O)N(Cc2ccccc2)Cc2ccccn2)C1=O (centres undefined)
C=C(Cl)COC(=O)[C@H]1C2C=CC(C2)C1C(=O)O (some centres undefined)
O=C(Nc1ccccc1N1CCN(C(=O)c2ccc(Cl)cc2)CC1)c1cc2ccccc2o1
Cc1cc(=O)n2[nH]c(-c3ccc(Cl)cc3)cc2n1
CCCCn1cnc2c(c1=O)c1nc3ccccc3nc1n2Cc1ccc2c(c1)OCO2
Cc1ccc(NC(=O)c2ccco2)c(NC(=O)CN2C(=O)c3ccccc3C2=O)c1
CCn1c(CSc2nc(C)cc(C)n2)nnc1SCC(=O)Nc1ccccc1
Nc1cc(N)cc(-c2nc3ccccc3o2)c1
O=C(c1nn2cccnc2c1Cl)N1CCN(c2ccccc2)CC1
c1ccc(Cn2ncc3c2ncn2c(-c4ccncc4)nnc32)cc1
O=C(c1cnn2c(C(F)F)cc(-c3ccccc3)nc12)N1CCN2CCCC2C1 (centres undefined)
CCOC(=O)c1sc(N)c(C(=O)OCC)c1COC(=O)C1CC(=O)N(Cc2ccco2)C1 (centres undefined)
CCS(=O)(=O)c1nc2ccccc2n1Cc1ccccc1Cl
N#CCCN(Cc1cccnc1)C(=O)Nc1ccc(Cl)c(Cl)c1
Cc1ccc(S(=O)(=O)N2CCCC(c3nnc4n3-c3ccccc3SC4)C2)cc1 (centres undefined)
CN(C)c1ccc(NC(=O)CSCc2nc3c(nnn3Cc3ccc(F)cc3)c(=O)[nH]2)cc1
O=C(CSc1nnc(-c2cccnc2)o1)Nc1ccccn1
CCOc1ccc(Nc2nc(Cc3nnc(SCC(N)=O)o3)cs2)cc1
